AmpC detergent = qHTS Inhibitors of AmpC Beta-Lactamase (assay with detergent) | P00811 | AmpC hydrolysis of nitrocefin, absorbance 480 nm, 0.01% Triton | Potency, µM (series often up to 114 µM), inactives show at the highest dose activity change, negative = inhibition, most hits filed as inhibitors | 370,000 compounds, 0.041% hits | AID 485294, 2010;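 note: 0% = no-compound wells and -100% = no-enzyme wells; nearly all actives have a fitted effect of over 25% in size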
Target sequence (P00811 whole entry, looked up): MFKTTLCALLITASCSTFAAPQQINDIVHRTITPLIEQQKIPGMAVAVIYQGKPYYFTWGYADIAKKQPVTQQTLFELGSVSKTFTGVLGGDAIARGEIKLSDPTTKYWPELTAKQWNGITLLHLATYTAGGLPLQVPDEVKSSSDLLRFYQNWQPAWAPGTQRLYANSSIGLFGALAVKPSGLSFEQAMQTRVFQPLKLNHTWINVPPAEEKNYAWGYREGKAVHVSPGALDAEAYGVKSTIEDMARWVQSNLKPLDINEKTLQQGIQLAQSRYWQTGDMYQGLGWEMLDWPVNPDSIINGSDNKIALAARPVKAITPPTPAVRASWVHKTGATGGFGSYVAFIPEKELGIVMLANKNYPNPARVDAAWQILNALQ
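AmpC (5.3 nM in the dispensed reagent) in 20 mM phosphate pH 7.0 with 0.01% (detergent screen) or 0.0001% Triton X-100 was preincubated with compounds for 15 min at room temperature. Nitrocefin was then added from an 800 uM solution, and hydrolysis was followed at 480 nm.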
AMA1-RON2 inh = qHTS for Inhibitors of AMA1-RON; Towards Development of Antimalarial Drug Lead: Primary Screen; Potency, µM (doses to about 58.2 µM), without a hit: at the top dose activity change, negative = inhibition, hits mostly inhibitors; 360,000 compounds, 0.2% hits; AlphaScreen AMA1-biotinylated RON2 peptide binding; Plasmodium falciparum AMA1 (3D7) - RON2 peptide interaction;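 note: 0% = vehicle wells and -100% = peptide control; nearly all actives have a fitted effect of over 45% in size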
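AMA1 (3D7) with his tag at 25 nM final met compounds first, then biotinylated RON2 peptide at 25 nM; detection used donor plus acceptor beads, 10 µg/mL apiece, read by AlphaScreen after 30 min at room temperature.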
RE007 growth inh = qHTS Assay for Inhibitors of the HIV-1 protein Vpr; S. pombe RE007 Vpr strain, BacTiter-Glo ATP luminescence, 24 h; Potency, µM (titrated, usually from 92.2 µM), for inactives: top-dose activity change, negative = less growth, actives largely listed as inhibitors; 360,000 compounds, 0.21% hits; active = well fitted falling curve with a large enough effect; inconclusive = small, poorly fitted or top-dose-only effect; inactive = no such curve, though single readings can be large or run the other way; note: nearly all actives have a fitted effect of over 50% in size
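Fission yeast strain RE007, carrying one chromosomally integrated HIV-1 vpr copy, was seeded at OD 0.01 in PMG+AL medium with 23 nL pinned compound. After 24 h at 30 °C and 99% humidity, viability was read by BacTiter-Glo luminescence.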
Sm TGR block = qHTS Assay for the Inhibitors of Schistosoma Mansoni Peroxiredoxins; 360,000 compounds, 3% hits; AID 485364, 2010; Potency, µM (highest dose often 114 µM), for inactives: top-dose activity change, negative = inhibition, hits mostly inhibitors; purified TGR, DTNB reduction, TNB absorbance 405 nm; Schistosoma mansoni thioredoxin glutathione reductase (TGR), Q962Y6; note: nearly all actives have a fitted effect of over 60% in size
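Kinetic colorimetric format: TGR-catalysed, NADPH-driven DTNB reduction monitored via TNB absorbance. Enzyme dispensed at 20 nM; compound exposure 15 min at room temperature before reaction start.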
AmpC inh no detg = qHTS Inhibitors of AmpC Beta-Lactamase (assay without detergent). P00811. AmpC nitrocefin hydrolysis, absorbance 480 nm, 0.0001% Triton. Potency, µM (top dose mostly 57.1 µM), for inactives: at the highest dose activity change, negative = inhibition, most hits filed as inhibitors. 330,000 compounds, 0.52% hits. AID 485341, 2010;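 note: plate controls were no compound for no effect and no enzyme for full effect; nearly all actives have a fitted effect of over 20% in size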
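AmpC (5.3 nM in the dispensed reagent) in 20 mM phosphate pH 7.0 with 0.01% (detergent screen) or 0.0001% Triton X-100 was preincubated with compounds for 15 min at room temperature. Nitrocefin was then added from an 800 uM solution, and hydrolysis was followed at 480 nm.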
* hit, by the source's call; ! = not active in a repeat; [ ] = another dose, or the depositor's remark. Shown are actives, neighbours in structure and some others; about 3.2% of the full set was active somewhere. Unless noted, calls come from the whole dose curve; as a rule, active = well fitted curve in the direction sought with a large enough effect; inconclusive = small, poorly fitted or top-dose-only effect, or another doubt; inactive = no such curve, though single readings can be large; an effect the other way counts as inactive or inconclusive. Unless noted, % is set by controls: 0 for no effect and ±100 for the full control effect; potency is the fitted concentration of half-maximal effect.

For COC(=O)C1=C(C)N(c2cccc(OC)c2)C(=O)/C1=C\c1ccco1 the results were AmpC detergent inconclusive, AMA1-RON2 inh inconclusive, RE007 growth inh -1.1%, Sm TGR block 35.5µM* and AmpC inh no detg -34.5%.
O=C1C2C3C=CC(CC3)C2C(=O)N1c1ccc([N+](=O)[O-])cc1 (stereo unspecified) was read as AmpC detergent -8.2%, AMA1-RON2 inh 5.0%, RE007 growth inh 9.9%, Sm TGR block 20µM* and AmpC inh no detg -6.9%.
Cc1ccccc1NC(=O)Cn1c(=O)n(CCCCCC(=O)NCc2ccc3c(c2)OCO3)c(=O)c2sccc21 was read as AmpC detergent 23.6% and Sm TGR block -0.4%.
`CC(C)(C)C1C/C(=C/c2ccccn2)C(=O)/C(=C/c2ccccn2)C1` (stereo unspecified) gave AmpC detergent inconclusive, AMA1-RON2 inh 5.0%, RE007 growth inh -11.0%, Sm TGR block 17.8µM* and AmpC inh no detg -13.0%.
`Cc1nc(N2CCOCC2)[nH]c(=O)c1C(O)C(Cl)(Cl)Cl` (stereo unspecified) gave AmpC detergent 1.9%, AMA1-RON2 inh -1.4%, RE007 growth inh 0.4%, Sm TGR block 44.7µM* and AmpC inh no detg -6.2%.
Screening Cc1ccc(NC(=O)CSc2nc3nccnc3c(=O)n2CCc2c[nH]c3ccccc23)cc1C returned AmpC detergent 12.3% and Sm TGR block -1.8%.
`CCCCNC(=O)Cn1ncc2c(C)n(Cc3cccc(Cl)c3)c(C)c2c1=O` gave AmpC detergent 14.9% and Sm TGR block 11.9%.
For Nc1nc(SCC(=O)Nc2ccccc2)nc2nc3c(cc12)CCCC3 the results were AmpC detergent -4.0%, AMA1-RON2 inh 0.0%, RE007 growth inh -16.0%, Sm TGR block -1.1% and AmpC inh no detg 15.8µM*.
`CCOc1ccccc1N(CC)C(=O)Cn1ncc2c1-c1ccccc1OC2` gave AmpC detergent 6.3% and Sm TGR block 4.4%.
Screening O=S(=O)(c1ccc(F)cc1)c1nc(-c2ccccc2F)oc1N1CCCCC1 returned AmpC detergent inconclusive, AMA1-RON2 inh -26.1%, RE007 growth inh -12.0%, Sm TGR block 10µM* and AmpC inh no detg -26.4%.
For COc1ccc2c(CC#N)c[nH]c2c1 the results were AmpC detergent 3.0%, AMA1-RON2 inh -4.3%, RE007 growth inh -8.8%, Sm TGR block 50.1µM* and AmpC inh no detg -15.9%.
COc1ccc(CCNC(=O)CSc2cn(CCNC(=O)c3cccc(C(F)(F)F)c3)c3ccccc23)cc1OC was read as AmpC detergent -0.1% and Sm TGR block 1.9%.
For CCc1c(C)sc2c1CCN(C(=O)Nc1cc(Cl)c(OC)cc1OC)C2c1ccccc1 (stereo unspecified) the results were AmpC detergent -8.0% and Sm TGR block 1.2%.
Screening CC1=CC(=O)C=C(C)C1=NOc1ccccc1[N+](=O)[O-] returned AmpC detergent inconclusive, AMA1-RON2 inh 1.6%, RE007 growth inh -11.4%, Sm TGR block 28.2µM* and AmpC inh no detg -3.2%.
For Cc1c(CCOC(=O)C23CC4CC(CC(C4)C2)C3)sc[n+]1CC#N the results were AmpC detergent 2.6%, AMA1-RON2 inh 20.8%, RE007 growth inh -13.3%, Sm TGR block 4.47µM* and AmpC inh no detg 24.2%.
Screening CC1(C)CCN2CCC(C)(C)c3c(O)ccc1c32 returned AmpC detergent 4.3%, AMA1-RON2 inh inconclusive, RE007 growth inh 2.2%, Sm TGR block 2.82µM* and AmpC inh no detg -8.2%.
CC1CCN(S(=O)(=O)c2ccc3c(c2)N(CC(=O)NCCc2ccc(Cl)cc2)C(=O)CO3)CC1 was read as AmpC detergent 8.8% and Sm TGR block -2.3%.
For Cc1ccc2c(c1)-c1nc(-c3ccc4c(c3)NC(=O)CO4)cc(-c3ccc(Cl)cc3)c1CO2 the results were AmpC detergent -0.9% and Sm TGR block -1.7%.
Screening O=C1CS/C(=N\N=C\c2ccco2)N1c1ccccc1 returned AmpC detergent 1.6%, AMA1-RON2 inh 1.5%, RE007 growth inh -14.9%, Sm TGR block 14.1µM* and AmpC inh no detg -48.1%.
Cc1ccc(NC(=O)Cn2c(/C=C/c3ccccc3)nc3ccccc32)cc1C was read as AmpC detergent 3.6%, AMA1-RON2 inh -1.9%, RE007 growth inh -4.8%, Sm TGR block -1.4% and AmpC inh no detg 8.91µM*.
`COc1ccc(C(=O)c2ccsc2N)cc1` gave AmpC detergent -14.6%, AMA1-RON2 inh -0.8%, RE007 growth inh -11.9%, Sm TGR block 12.6µM* and AmpC inh no detg -28.4%.
`CCCS(=O)(=O)c1nc(S(=O)(=O)c2ccc(C)cc2)c(NCc2ccco2)s1` gave AmpC detergent -1.3%, AMA1-RON2 inh -8.6%[11.6 µM], RE007 growth inh -16.9%, Sm TGR block 17.8µM* and AmpC inh no detg -38.6%.
Cc1cc(Cl)ccc1OCC(=O)N(Cc1ccco1)c1c(N)n(Cc2ccccc2)c(=O)[nH]c1=O was read as AMA1-RON2 inh 0.4% and RE007 growth inh -10.3%.
Screening CN(C)S(=O)(=O)c1ccc(C(=O)NCc2ccc3[nH]c4c(c3c2)CCCC4)cc1 returned AmpC detergent inconclusive, AMA1-RON2 inh -18.5%, RE007 growth inh -2.4%, Sm TGR block -13.3% and AmpC inh no detg 28.2µM*.
Screening Cn1c(=O)c2c(-c3ccc(Cl)cc3)n(Cc3ccccc3)cc2n(C)c1=O returned AmpC detergent 1.2% and Sm TGR block -7.7%.
O=C(O)c1cc(N/N=C/C(Cl)=C/c2ccccc2)ccc1Cl was read as AmpC detergent 1.3%, AMA1-RON2 inh 5.8%, RE007 growth inh -8.7%, Sm TGR block 35.5µM* and AmpC inh no detg -33.9%.
For CCOC(=O)c1ccc(-n2c(C)ccc2C)cc1 the results were AmpC detergent -0.1%, AMA1-RON2 inh -9.7%, RE007 growth inh 2.6%, Sm TGR block 28.2µM* and AmpC inh no detg -21.4%.
COc1cccc(C(=O)c2ncc(C(F)(F)F)cc2Cl)c1 was read as AmpC detergent 7.2%, AMA1-RON2 inh 1.8%, RE007 growth inh 5.5%, Sm TGR block 50.1µM* and AmpC inh no detg -17.0%.
For Cc1ccc(Nc2c(-c3ccc(C)o3)nc3cnccn23)cc1 the results were AmpC detergent -16.5%, AMA1-RON2 inh 0.0%, RE007 growth inh 7.94µM*!, Sm TGR block 10µM* and AmpC inh no detg 3.2%.

Screens: PubChem BioAssay, National Center for Advancing Translational Sciences (NCATS)
